PubChem BioAssay (Tox21)
Inconclusive results are not listed. A number with no mark means an inactive call. Active and inactive are the calls of the source. Calls come from the whole dose curve; as a rule, active = well fitted cell-killing curve with a large enough effect in the repeat runs; inconclusive = weak or mixed curves, or effect the other way; inactive = flat fitted curve, though single readings scatter.

Assay: Nuclear factor erythroid 2-related factor 2/antioxidant responsive element (Nrf2/ARE) small molecule agonists: qHTS cell viability counter screen in human keratinocytes (AID 1919968); note: nearly all actives have a fitted effect of over 55% in size
Details: KeratinoSens HaCaT ARE cells viability, CellTiter-Fluor, 24 h; series mostly up to 92.4 µM; activity change, negative = cytotoxicity: at the top concentration
How it was run: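 After a 5 h attachment period, ARE-reporter keratinocytes were dosed with compounds in DMSO and then cultured 23 h at 37 C. Cell viability came from CellTiter-Fluor signal read after a further 1 h.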
% is set by controls: 0 for no effect and ±100 for the full control effect; potency is the fitted concentration of half-maximal effect.

Structure (SMILES) | activity change, negative = cytotoxicity | Potency
C=CC(=C)CC/C=C(\C)CCC=C(C)C | -0.584% [at 19 µM] | –
C[C@H](CCC(=O)O)[C@H]1CC[C@H]2[C@@H]3[C@H](O)C[C@@H]4C[C@H](O)CC[C@]4(C)[C@H]3C[C@H](O)[C@]12C | 0.465% [at 42.5 µM] | –
CC(C)C[P+](C)(CC(C)C)CC(C)C | -1.22% | –
CCCCCCCCCCCCCCCCCCN(C)C | 20.4% [at 42.5 µM] | –
CCOC(=O)O[C@H](C)OC(=O)c1ccc2c(c1)cc(C(=O)NC1CCN(C(C)C)CC1)n2Cc1cc(-c2ccc(Cl)s2)on1 | – | 11.4 µM (active)
CC(=O)Nc1cccc(C)c1 | 3.41% | –
O=C(NCCN1CCOCC1)c1ccc(Cl)cc1 | -4.08% [at 42.5 µM] | –
CCCCCCCCCCCCCOP(=O)(O)O | -9.18% | –
CCCC(C)C | 4.9% | –
Cc1[nH]c(=O)c(C#N)cc1-c1ccc2nccn2c1 | -11.2% [at 42.5 µM] | –
CCO | 1.64% | –
CC(=O)Nc1ccc(OCC(O)CNC(C)C)cc1 (stereo not given) | -2.37% [at 42.5 µM] | –
O=C(NS(=O)(=O)/C=C/c1ccccc1)c1ccc(F)cc1Cl | 0.2% | –
CCOC(=O)CCCCCCCCC(=O)OCC | 3.22% | –
CC(C)OC(=O)C(C(=O)OC(C)C)=C1SC=CS1 | -0.204% [at 42.5 µM] | –
O=C(CN1CCN(Cc2ccc3c(c2)OCO3)CC1)N1c2ccccc2Sc2ccccc21 | -1.57% [at 42.5 µM] | –
CC(=O)Oc1ccc(C(C)=O)cc1 | -2.02% | –
Cc1ccc(C(=O)Oc2ccc(C(O)CNC(C)(C)C)cc2OC(=O)c2ccc(C)cc2)cc1 (stereo not given) | -22.1% [at 42.5 µM] | –
Oc1ccc(Cl)c2cccnc12 | – | 0.531 µM (active)
CCCCCCCC/C=C\CCCCCCCCOCCO | – | 22.4 µM (active)

Structure (SMILES) | activity change, negative = cytotoxicity | Potency
CC(=O)OC(C)c1ccccc1 (stereo not given) | 1.49% | –
O=S(=O)(Cl)c1c(Cl)cccc1Cl | -1.44% | –
CCOC(=O)CC1(C)OCC(C)O1 (stereo not given) | 4.15% | –
C1CC(COCC2CO2)CCC1COCC1CO1 (stereo not given) | -1.71% | –
CCCCCCCCCCC(=O)O | 0.217% | –
O=C1OCc2ccccc21 | 3.46% | –
CC1(C)C(=O)N(CO)C(=O)N1CO | -3.13% | –
CCCC(c1cc(C(C)(C)C)c(O)cc1C)c1cc(C(C)(C)C)c(O)cc1C | – | 6.94 µM (active)
O=C(O)CNCC(=O)O | 0.812% [at 8.39 µM] | –
CCCS(=O)c1ccc2nc(NC(=O)OC)[nH]c2c1 (stereo not given) | -1.48% [at 42.5 µM] | –
O=C(OCc1ccccc1)C(=O)OCc1ccccc1 | 8.99% | –
C/C=C(\C)C#N | 1.71% | –
Cl[Si](Cl)(c1ccccc1)c1ccccc1 | 4.13% | –
N=C(N)c1ccc(OCCCOc2ccc(C(=N)N)cc2)cc1 | -14.9% [at 42.5 µM] | –
COC(=O)C(C)O (stereo not given) | 0.0819% | –
CCc1nccnc1CC | 5.52% [at 19 µM] | –
C=CC(=O)OCCCCCCCCCC | -1.54% | –
CO[Si](CCCNc1ccccc1)(OC)OC | 0.515% | –
CCCCCCCCCCCCCCCCOS(=O)(=O)O | -3.61% [at 42.5 µM] | –
CC(C)(c1ccc(Oc2ccc3c(c2)C(=O)OC3=O)cc1)c1ccc(Oc2ccc3c(c2)C(=O)OC3=O)cc1 | 4.1% | –
